PubChem BioAssay AID504636 (National Center for Advancing Translational Sciences (NCATS), 2011)
Hit rate of the full screen: of about 1,100 compounds, about 490 (45%) were called active. Another 33% or so got no clear call; they are omitted. Calls follow the shape of the full dose curve. So high a share suggests a set chosen from earlier hits. Shown is part of a subset that was picked to be rich in actives.

Biological target: ATP-dependent 6-phosphofructokinase (Trypanosoma brucei brucei) (UniProt O15648)
Assay: Tb PFK orthogonal confirmatory assay using ATP depletion (Kinase-Glo Plus) as an alternative measure of Tb PFK activity: Hit Validation; also: nearly all actives have a fitted effect of over 60% in size
Details: Tb PFK enzyme, Kinase-Glo Plus luminescence; series mostly up to 57.5 µM
Source text: Various species of the protozoan family Trypanosomatidae are responsible for a range of serious human diseases in tropical and subtropical areas of the world. […] Many of the disorders caused by trypanosomatids are fatal if left untreated, but most currently used drugs are inefficient and toxic.
Oxidative metabolism involving the mitochondrial tricarboxylic acid cycle and oxidative phosphorylation are repressed in these parasites, and recent RNA interference (RNAi) experiments have shown that even partial depletion of certain individual glycolytic enzymes can lead to the death of cultured parasites. One such glycolytic enzyme, phosphofructokinase (PFK), catalyzes the formation of fructose-1,6-bisphosphate (F1,6BP) and ADP from fructose-6-phosphate (F6P) and ATP, and in many metabolic circumstances makes an important contribution to the control of flux through the glycolytic pathway. As a specific glycolytic target, PFK is particularly attractive as it catalyzes the first irreversible step in glycolysis, and structural and kinetic studies have shown very substantial and essential differences from corresponding host enzymes, allowing for the discovery of parasite-selective inhibitors.
The primary qHTS data of T. brucei PFK and ADP-Glo confirmatory data are available in PubChem (AIDs: 485367 and 485368). A luminescent secondary assay was also performed that used luciferase-based nucleotide detection (Kinase-Glo Plus, Promega) similar to the qHTS, but which used ATP (rather than ADP) concentration as an alternate measure of T. brucei PFK activity. The assay measures substrate depletion (ATP) rather than product formation (ADP), coupled to an identical manner of luciferase-based signal detection. As such, compounds which truly act on T. brucei PFK produce a change in signal in the opposite direction of the primary qHTS assay, while compounds which affect the final luciferase reaction produce signal changes in identical directions. Compounds were screened as a concentration-titration series that ranged from 57uM to 0.7nM.
1. Verlinde, C.L., et al., Glycolysis as a target for the design of new anti-trypanosome drugs. Drug Resist Updat, 2001. 4(1): p. 50-65.
2. Albert, M.A., et al., Experimental and in silico analyses of glycolytic flux control in bloodstream form Trypanosoma brucei. J Biol Chem, 2005. 280(31): p. 28306-15.
3. […] J Mol Biol, 2009. 385(5): p. 1519-33.
NIH Molecular Libraries Probe Production Network [MLPCN]
NIH Chemical Genomics Center [NCGC]
PI Name: Dr. Malcolm Walkinshaw
Substrate buffer was dispensed into white, solid 1536-well plates at 3ul/well in 0.1M triethanolamine (TEA) buffer, pH 8.0, containing final concentrations of 5 mM MgCl2, 0.01% Tween20, 0.5 mM fructose-6-phosphate (F6P) and 0.1mM ATP. Then, 23nl of compounds or DMSO were delivered to each well using a pin tool. One ul T. brucei PFK (0.1M TEA, 0.01% Tween20, 0.1% bovine serum albumin (BSA) and 1.25nM PFK, final concentrations) was then dispensed, and plates were incubated at room temperature for 45 min. The luminescent detection reagent, Kinase-Glo Plus (Promega), was then added at 2ul/well and incubated for ten minutes at room temperature. The plates were measured on a ViewLux plate reader for luminescent signal using a clear filter with a one second exposure. The %Activity was determined from the corrected luminescence values. As no specific T. brucei PFK inhibitors have been identified in the literature, 1x (1.25nM) and 0x PFK enzyme controls (untreated) were included to normalize %Activity of identified inhibitors; 0x enzyme values corresponded to 100%Activity (full inhibition), while 1x PFK enzyme values were used to normalize 0% Activity (no inhibition). The Kinase-Glo Plus protocol varies from the primary screen in that it measures ATP, rather than ADP, concentration, and thus provides a measure of substrate depletion, rather than of product formation.
[…]
Potency is read from the fitted curve at half-maximal effect.

ATP-dependent 6-phosphofructokinase (Trypanosoma brucei brucei), sequence (O15648 whole entry, looked up): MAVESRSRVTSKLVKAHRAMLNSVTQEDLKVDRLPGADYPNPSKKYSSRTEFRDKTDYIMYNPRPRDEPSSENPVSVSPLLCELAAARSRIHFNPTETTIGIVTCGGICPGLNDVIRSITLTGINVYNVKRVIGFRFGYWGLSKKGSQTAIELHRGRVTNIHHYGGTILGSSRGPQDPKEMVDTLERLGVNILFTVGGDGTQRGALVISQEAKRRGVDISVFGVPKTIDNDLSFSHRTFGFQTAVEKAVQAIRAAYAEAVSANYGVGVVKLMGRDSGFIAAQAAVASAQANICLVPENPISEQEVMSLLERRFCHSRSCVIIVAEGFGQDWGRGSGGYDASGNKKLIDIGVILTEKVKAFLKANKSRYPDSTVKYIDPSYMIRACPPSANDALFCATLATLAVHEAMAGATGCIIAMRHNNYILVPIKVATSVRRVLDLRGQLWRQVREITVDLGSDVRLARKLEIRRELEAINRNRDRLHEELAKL

Row | SMILES | Potency
1 | Cc1ccc(-c2nn(-c3ccccc3)cc2/C=C2\SC(=S)N(CCCCCC(=O)O)C2=O)o1 | 9.53 µM (active)
2 | COc1ccc(N/C=C(\C2OC(=O)c3ccccc32)[N+](=O)[O-])cc1 (stereo unspecified) | inactive
3 | Cc1cccc(-n2c(N)c(C(=O)N3CCN(C)CC3)sc2=S)c1 | 6.01 µM (active)
4 | O=C1CSC(=S)N1/N=C/c1ccc(O)c([N+](=O)[O-])c1 | inactive
5 | CCOc1cccc(/C=N/N2C(=O)CSC2=S)c1O | 30.1 µM (active)
6 | O=c1ccnc(Nc2ccc(Cl)cc2)[nH]1 | 21.3 µM (active)
7 | Cn1ccc(=Nc2ccc(NC(=O)c3ccc(N=c4ccn(C)c5ccc([N+](=O)[O-])cc45)cc3)cc2)cc1 | inactive
8 | Cn1nnnc1NCc1ccc(Cl)c(Cl)c1 | 10.7 µM (active)
9 | O=[N+]([O-])/C=C/c1ccc2c(ccn2Cc2ccccc2)c1 | 10.7 µM (active)
10 | COC(=O)CC(=O)N1CCN(c2ccc(Cl)c(Cl)c2)CC1 | 23.9 µM (active)
11 | CC(C)(C)c1nnc(NC(=O)C2c3ccccc3Oc3ccccc32)s1 | 19 µM (active)
12 | Cc1ccc(NC(=O)c2cc(-c3ccc(C)o3)nc3ccccc23)nc1 | 6.75 µM (active)
13 | O=[N+]([O-])c1c(NCCO)cc(Sc2nc3ccccc3s2)c2nonc12 | 0.601 µM (active)
14 | O=c1[nH]c(=S)[nH]c2[nH]c(=S)[nH]c12 | 1.35 µM (active)
15 | O=C(CSc1nc(O)c(Cc2ccccc2)c(=O)[nH]1)Nc1nc2c(s1)CCCC2 | 6.75 µM (active)
16 | C/C=C\C=C\C(=O)N1CC2(CC(c3cccc(NC(=O)/C(C)=C\C)c3)=NO2)C[C@H]1C(N)=O (stereo partly specified) | 9.53 µM (active)
17 | OCCN1CCN(C(=S)c2ccc(-c3ccccc3)cc2)CC1 | 9.53 µM (active)
18 | Cc1ccc(C)c(-c2nnc(NC(=O)CS(=O)(=O)c3ccccc3)o2)c1 | inactive

Row | SMILES | Potency
19 | FC(F)(F)C1CCCN(c2nsc3ccccc23)C1 (stereo unspecified) | 2.69 µM (active)
20 | Cc1nn(Cc2ccc(Cl)c(Cl)c2)c(C)c1NC(=O)c1cc(C2CC2)on1 | 5.36 µM (active)
21 | Cn1sc(=O)c2cc(S(=O)(=O)NC3CC3)ccc21 | 7.57 µM (active)
22 | N/C(=N\OC(=O)Nc1ccc(Cl)c(Cl)c1)c1ncc(C(F)(F)F)cc1Cl | 26.9 µM (active)
23 | Nc1nc(SCc2ccc([N+](=O)[O-])cc2)c2ncn(C3OC(CO)C(O)C3O)c2n1 (stereo unspecified) | 23.9 µM (active)
24 | Cc1c(C)c2ccc(OCC(=O)N3CCN(c4cccc(Cl)c4)CC3)cc2oc1=O | 4.78 µM (active)
25 | O=C(NCc1ccc(Cl)c(Cl)c1)c1cccnc1 | 13.5 µM (active)
26 | C=C(C)C(=O)Nc1cccc(C2=NOC3(C2)C[C@H](C(N)=O)N(C(=O)C(c2ccccc2)c2ccccc2)C3)c1 (stereo partly specified) | 1.51 µM (active)
27 | CCc1ccc(NC(=O)C(=O)NNC(=O)c2cccs2)cc1 | inactive
28 | C=CC1=C(C(=O)O)N2C(=O)[C@@H](NC(=O)/C(=N\OCC(=O)O)c3csc(N)n3)[C@H]2SC1 | 2.69 µM (active)
29 | O=C(Cc1ccc([N+](=O)[O-])cc1)N/N=C/c1ccco1 | 19 µM (active)
30 | COC(=O)c1[nH]c2ccccc2c1NC(=O)CN1CCCc2ccccc21 | inactive
31 | O=c1[nH]c2ccccc2n2c(-c3ccccc3)nnc12 | 6.01 µM (active)
32 | O=C1CSC(=S)N1c1ccc(Cl)c(Cl)c1 | inactive
33 | N#Cc1cccc(CSc2ncnc(N)n2)c1 | 13.5 µM (active)
34 | CCn1nc(C(=O)NNS(=O)(=O)c2cc(/C=C/C(=O)O)cc(OC)c2OC)c2ccccc2c1=O | inactive
35 | OC(CNCc1ccc(Cl)c(Cl)c1)c1ccccc1 (stereo unspecified) | 21.3 µM (active)
36 | Cc1nc(N)nc(SCc2ccc([N+](=O)[O-])cc2)c1N | 10.7 µM (active)
